The results in this text go back to ChEMBL document CHEMBL3988442, “University of Dundee, Small-Polar-MMV Screening Library” (2021).

Out of some 69,000 compounds screened, about 420 (0.61%) showed an effect of 50% or more. Only a selection was taken, and strong results are over-represented in it overall.

This test concerns the target T1, Histidine--tRNA ligase (Leishmania infantum) (UniProt A4I591).
T1 sequence (whole entry): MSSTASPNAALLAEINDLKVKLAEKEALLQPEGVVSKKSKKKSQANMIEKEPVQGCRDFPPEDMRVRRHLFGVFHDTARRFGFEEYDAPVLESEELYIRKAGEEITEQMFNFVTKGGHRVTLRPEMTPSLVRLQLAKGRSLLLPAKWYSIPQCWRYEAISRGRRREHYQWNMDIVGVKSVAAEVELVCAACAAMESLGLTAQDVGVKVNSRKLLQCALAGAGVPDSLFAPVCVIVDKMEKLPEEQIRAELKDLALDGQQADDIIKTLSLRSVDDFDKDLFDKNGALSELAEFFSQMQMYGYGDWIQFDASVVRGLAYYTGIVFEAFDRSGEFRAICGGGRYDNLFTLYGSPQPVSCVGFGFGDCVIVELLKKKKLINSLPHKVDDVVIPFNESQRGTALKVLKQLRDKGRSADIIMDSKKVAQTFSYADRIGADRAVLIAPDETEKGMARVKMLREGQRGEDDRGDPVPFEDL
The experiment in a line: Leishmania infantum Histidine tRNA synthetase (LdHisRS). Type of test: functional. Details: scale not given: in the data most compounds retested in dose-response had high values. The note with it: 30 µM.
For `O=C(Cc1ccccc1)N1CC[C@@H]2CNS(=O)(=O)[C@@H]2CC1`, the Percent Effect came to 28.1%.
As to `CN(C)CCN1CCO[C@H]2CCN(C(=O)c3cccs3)CC[C@@H]21`, the Percent Effect is 15.4%.
The figure for `c1cc(CN2CCCCC2)cc(NCc2cc[nH]n2)c1` is 15.8%; for `Cn1cc(C(=O)N2CCN(Cc3cscn3)CC2)ccc1=O` it is 15.3%; for `COc1ccc(C(NCc2cccc(C#N)c2)C2CC2)cc1` (stereo not drawn) it is 3.8%.
The figure for `O=C(Nc1c(N2CCCC2)cccc1N1CCCC1)c1ccccn1` is 84.6%; for `CC(=O)N1CCN(C(=O)Cc2cnc(-c3c(Cl)cccc3Cl)s2)CC1` it is -1.1%; for `Cc1cccc(CO[C@@H]2C[C@H]3CN(C(=O)c4cnccn4)CCN3C2)n1` it is 12.3%.
In the case of `c1cnc(N2CCN(C3CCC[C@@H]4CN(CC5CC5)C[C@H]34)CC2)nc1` (stereo partly drawn) it was 2.86%; in that of `NC(=O)c1ccc(N2CCCCC2)c(NC(=O)c2cc(Br)ccc2Cl)c1`, 80.7%.
In the case of `COCC(=O)N1CC[C@H]2C[C@@H](c3nnc(C4CC4)o3)O[C@@H]2C1`, the Percent Effect was found to be 18.9%.
The figure for `CNc1nc2c(s1)C(c1c(Cl)cccc1Cl)CC(=O)N2` (stereo not drawn) is 74.3%; for `CC(C)NC(=O)[C@@]12CCO[C@@H]1CCN(Cc1ccco1)C2` it is 15.1%; for `CN(Cc1cccnc1)[C@@H]1CN(Cc2ccccn2)[C@@H]2CCCO[C@H]12` it is 8.33%.
Regarding `c1ccc(O[C@H]2C[C@@H]3CN(Cc4cnccn4)C[C@@H]3C2)cc1`, the Percent Effect was determined as 15.9%.
`COc1ccc(NCc2ccccc2N2CCN(C(C)=O)CC2)cn1`: the Percent Effect was found to be 24.7%.
The figure for `Cc1nccn1-c1nccnc1C1CCCN(C2CCCC2)C1` (stereo not drawn) is -4.2%; for `CCc1ncc2c(n1)CN(Cc1nnc(Cc3ccccc3)o1)CC2` it is 31.2%.
In the case of `CCN1CCO[C@@H]2CN(C(=O)c3ccc4[nH]ccc4c3)CC[C@@H]2C1` it was 26%; in that of `CCS(=O)(=O)N1C[C@H]2C[C@H](C(=O)N(C)C)[C@@H](C1)O2`, 6.57%.
The figure for `Cc1cnccc1N1CCCN(C(=O)CCCn2ccnc2C)CC1` is 12.9%; for `CN(Cc1nc(N)c2ccccc2n1)CC1CCCN1c1cccnn1` (stereo not drawn) it is 21.3%.
Consider `CN1CCO[C@@H]2CN(C(=O)Cc3cccs3)CC[C@@H]2C1`, for which the Percent Effect amounted to 2.73%.
The figure for `Cc1ccc(C(=O)N2C[C@@H]3CC[C@H](C2)N(CC2CCC2)C3)s1` is 21.9%; for `O=C1N(Cc2cccnc2)C[C@H]2CN(S(=O)(=O)c3ccccc3)CCN12` it is 13.5%; for `CN(C)C(=O)N1C[C@@H]2CC[C@H](C1)N(S(=O)(=O)c1cccnc1)C2` it is 12.1%.
As to `CNC(=O)[C@@]12CCO[C@@H]1CCN(S(=O)(=O)c1ccccc1C)C2`, the Percent Effect came out at 5%.
In the case of `Cc1nnc([C@@H]2CC[C@@H]3[C@@H](CCN3C3CCC3)O2)o1` it was 5.26%.
The figure for `CC(C)Nc1nc(N2CCCC2)nc2c1CN(C)CC2` is 5.56%.
Turning to `CC(C)c1nc(CC(=O)Nc2nc(CN3CCCCCC3)cs2)cs1`, the Percent Effect came out at 53.3%.
As to `CC1CCCN(Cc2coc(-c3cccc(F)c3)n2)C1` (stereo not drawn), the Percent Effect came out at 13.7%.
In the case of `FC1(F)CCN(Cc2ccncc2)CC12CCN(c1cccnc1)C2` (stereo not drawn) it was 19.1%; in that of `Cc1ccc(C)c(CC(=O)Nc2cccc(C(=O)N(C)C)n2)c1`, 17.1%; in that of `COc1ccc(CC(=O)N2CC[C@@H]3NC(=O)CC[C@@H]32)cc1`, 8.77%.
In the case of `COCCN1CCC(C)(c2cc(O)[nH]n2)CC1` it was 50%; in that of `Cc1cc(C)n(C2CN(CC(=O)N(C)Cc3ccsc3)C2)n1`, 43.8%; in that of `Cc1csc(NC(=O)CN2CCc3nn(C)c(=O)cc3C2)n1`, 24.2%.
In the case of `CCCN1C[C@H]2CC[C@@H]1CN(Cc1ccc(-n3cccn3)cc1)C2` it was 50.8%; in that of `Cc1nnc(NC(=O)CN2CCc3nn(C)c(=O)cc3C2)s1`, 9.62%; in that of `O=C(NCCc1ccncc1)[C@@H]1CC[C@@H]2[C@@H](CCN2Cc2ccco2)O1`, 20%.
As for `CCOC1CCN(C(=O)NCc2ccc(CN3CCOCC3)cc2)CC1`, the Percent Effect was found to be 13.5%.
With `Cc1cnc(N2C[C@@H]3CN(Cc4ccco4)CCC[C@]3(C(=O)O)C2)nc1`, the Percent Effect was 19.4%.
For `COc1cccc(C(=O)N2C[C@@H](c3ccccc3)[C@@H]3NCCCC[C@@H]32)c1`, the Percent Effect was determined as 10.3%.
As to `Cc1ccc(N2CC3(CCN(c4nccs4)C3)C2)nn1`, the Percent Effect came to 9.52%.
For `CC(=O)N1CCCC1c1cccc(Cc2ccccc2F)n1` (stereo not drawn), the Percent Effect is 0%.
In the case of `CCSc1ccc(NC(=O)N2CCCC2c2ccncc2)cn1` (stereo not drawn) it was 1.65%.
Consider `CNc1[nH]nc(N)c1C(=O)Nc1ccccc1`, for which the Percent Effect is -15%.
Turning to `CCc1ccc(C(=O)N2C[C@@H]3COC[C@@H](C(=O)NC)[C@@H]3C2)cc1`, the Percent Effect is 14%.
In the case of `NC(=O)C1CCCN(Cc2c(-c3ccco3)[nH]c3ncccc23)C1` (stereo not drawn) it was 55.6%; in that of `CNc1nc2c(s1)C(c1ccccc1F)CC(=O)N2` (stereo not drawn), 70%.
On to `COc1ccc(-n2cc(CNC(=O)c3ccc[nH]3)nn2)cc1`, for which the Percent Effect was determined as 54.2%.
The figure for `Cc1nc(CN2C(=O)CC[C@@H]3[C@H]2CCN3C(=O)C2CCCO2)cs1` (stereo partly drawn) is 15.4%; for `O=C1[C@@H]2CN(c3ncccc3Cl)C[C@]2(C(=O)O)CN1CC1CC1` it is 3.28%.
For the molecule `NC(=O)C1=NC2=NS(=O)(=O)c3ccccc3N2N1Cc1ccc(Cl)cc1`, the Percent Effect stood at 58.1%.
Turning to `CC(C)N(C(=O)Cn1c(-c2ccco2)cc2cccnc21)C(C)C`, the Percent Effect worked out at 20.1%.
Regarding `Cc1noc(C)c1C(=O)N1C[C@H]2CCC[C@@]2(COc2ccccn2)C1`, the Percent Effect was 17.6%.
Consider `Cc1cccc(Cl)c1NC(=O)Cn1cc(C(=O)O)ccc1=O`, for which the Percent Effect was determined as 18.3%.
In the case of `NC1CCN(C2CCN(c3ccc(-c4ccco4)cc3)CC2)CC1` it was 54.8%; in that of `COc1ccccc1CN1C(=O)O[C@@H]2CN(CC3CC3)C[C@@H]21`, 10%.
The figure for `O=C(Nc1cccc2ccccc12)N1CCC(N2CCSCC2)CC1` is 18.3%; for `Cc1cccc(C(=O)N2C[C@@H]3OCCN(CCN4CCCC4)[C@@H]3C2)n1` it is 16%.
In the case of `Cc1noc(CNc2c(N3CCCC3)cccc2N2CCCC2)n1` it was 6.67%; in that of `O=C(c1ccco1)N1CCO[C@@H]2CN(CC3CC3)CC[C@@H]2C1`, 26%.
Regarding `O=C([C@H]1COC[C@H]2CN(CC3CC3)C[C@H]21)N1CCOCC1`, the Percent Effect was 10.3%.
As for `O=C1[C@H]2CN(Cc3ccccc3)C[C@H]2CN1CCN1CCCC1`, the Percent Effect is 17.3%.
In the case of `CN(C)S(=O)(=O)N1CC[C@]2(O)CCN(c3nccs3)C[C@@H]2C1` it was 20%.
In the case of `Cc1nnc([C@@]23CCO[C@@H]2CCN(Cc2nccs2)C3)o1` it was 7.92%; in that of `Cc1cc2nc(SCC(=O)N3CCCC3)n(C)c(=O)c2[nH]1`, 5.26%.
